Screens deposited in PubChem by National Center for Advancing Translational Sciences (NCATS).
This is a sample that favours compounds with a hit; in the whole collection about 2% have one here.
FUS yeast rescue: qHTS for Suppressors of FUS Proteinopathy: Primary screen using FUS-linked yeast assay; hit rate 0.24% among 390,000; Potency, µM (highest dose often 76.6 µM), most hits filed as activators; AID 1347120, 2019; S. cerevisiae FUS-expressing, growth rescue, OD600, 24 h; further: nearly all actives have a fitted effect of over 55% in size
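FUS-expressing yeast, raffinose-pregrown, induced in 2% galactose minimal medium at OD 0.005; compounds in a dilution series, 24hr at 30C. Growth restoration read as absorbance at 600 nm. CP55940 positive control, DMSO negative.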
mIDH1 inhibitor: qHTS for Inhibitors of mutant isocitrate dehydrogenase 1 (IDH1): qHTS; Isocitrate dehydrogenase [NADP] cytoplasmic (Homo sapiens), O75874; IDH1-R132H enzyme, NADPH consumption, diaphorase/resazurin fluorescence; Potency, µM (top dose mostly 76.6 µM), usual class: inhibitors; hit rate 0.093% among 390,000; further: nearly all actives have a fitted effect of over 65% in size
Target sequence (O75874 whole entry R132H, stated change not applied): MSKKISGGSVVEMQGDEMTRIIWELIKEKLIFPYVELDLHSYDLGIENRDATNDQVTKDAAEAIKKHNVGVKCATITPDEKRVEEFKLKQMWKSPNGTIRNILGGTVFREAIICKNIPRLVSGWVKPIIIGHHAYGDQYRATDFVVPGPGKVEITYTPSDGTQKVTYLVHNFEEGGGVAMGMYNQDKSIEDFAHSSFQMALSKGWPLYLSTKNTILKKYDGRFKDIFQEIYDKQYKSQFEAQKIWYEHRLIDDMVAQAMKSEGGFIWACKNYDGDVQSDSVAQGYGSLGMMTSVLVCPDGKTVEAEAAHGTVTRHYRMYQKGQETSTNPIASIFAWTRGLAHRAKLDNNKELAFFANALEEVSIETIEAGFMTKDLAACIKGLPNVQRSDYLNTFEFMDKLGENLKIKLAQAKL
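IDH1-R132H (0.5 ug/mL dispensed) in pH 7.5 Tris buffer was preincubated 30 min with compound, then given a substrate mix of 0.016 mM NADPH and 2 mM alpha-KG for 80 min at room temperature; remaining NADPH was read by diaphorase/resazurin fluorescence.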
LDHA inh: qHTS assay for inhibitors of human lactate dehydrogenase | L-lactate dehydrogenase A chain (Homo sapiens), P00338 | purified LDHA, NADH/diaphorase-resazurin fluorescence; active compounds read low | activity change, % (values are at about 110 or 230 µM) | hit rate 0.15% among 480,000 | AID 1347041, 2019; in the data active means activity change below about -30%; inconclusive means mostly about -25% to -30%
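Resorufin fluorescence (ex540/em590), read at 0 and 20 min after diaphorase/resazurin addition, reports the NADH left after a 5 min room-temperature reaction of 2 nM human LDH5 with 0.06 mM NADH and 0.2 mM pyruvate.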
Abeta yeast res: qHTS for compounds that reverse cellular toxicity of Amyloid beta (A-beta) peptide in yeast: Primary Screen. yeast expressing A-beta42, growth rescue, OD600, 48 h; response scale: 0% DMSO, 100% iron-clioquinol control. Potency, µM (titrated, usually from 46.1 µM), usual class: activators. hit rate 0.063% among 410,000. AID 1347071, 2019; further: nearly all actives have a fitted effect of over 55% in size
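Yeast growth medium received pinned compounds, then yeast cells expressing toxic A-beta were added; plates incubated at 30 C for 48 hr. Growth read as absorbance at 600 nm, normalized to DMSO and equimolar FeCl3 plus clioquinol controls.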
aSyn yeast inh: qHTS of alpha-syn Inhibitors; Potency, µM (doses to about 46.1 µM), actives largely listed as activators; Yeast expressing alpha-synuclein, growth rescue, BacTiter-Glo, 24 h; hit rate 0.14% among 370,000; further: nearly all actives have a fitted effect of over 65% in size
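Galactose-induced alpha-syn yeast (OD600=0.02, raffinose-pregrown) + pinned cpd, 24 hr, 30 deg C; growth by BacTiter-Glo luminescence. Growth restoration scores as activation.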
TDP43 rescue: qHTS of TDP-43 Inhibitors | TDP-43 expressing yeast growth rescue, BacTiter-Glo, 24 h | Potency, µM (top dose mostly 46.1 µM), hits mostly activators | hit rate 1.8% among 410,000 | AID 652104, 2013; further: nearly all actives have a fitted effect of over 50% in size
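Galactose-induced TDP-43 yeast, OD600=0.02, compound pinned; 24 hr, 30 deg C; BacTiter-Glo luminescence for growth. Inhibitors of TDP-43 toxicity read as activators.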
Hits are given with their value. Unless noted, the call rests on the fitted dose curve; in most records, active means well fitted curve in the direction sought with a large enough effect; inconclusive means small, poorly fitted or top-dose-only effect, or another doubt; inactive means no such curve, though single readings can be large; an effect the other way counts as inactive or inconclusive.

Results for O=c1[nH]nc(CNc2ccc(OC(F)(F)F)cc2)c2ccccc12 ?
FUS yeast rescue: inactive; mIDH1 inhibitor: inactive; LDHA inh: inactive; Abeta yeast res: inactive; aSyn yeast inh: inactive; TDP43 rescue: 14.1µM

Results for CS(=O)(=O)c1nc([N+](=O)[O-])nn1CCCc1ccccc1 ?
FUS yeast rescue: inactive; mIDH1 inhibitor: inactive; LDHA inh: inactive; Abeta yeast res: inactive; aSyn yeast inh: inactive; TDP43 rescue: 18µM

How did COc1ccc(C2=C(O)C(=O)N(Cc3cccnc3)C2c2ccccc2F)cc1 (stereo not given) do in these assays?
LDHA inh: inactive

How did Brc1ccc(-c2nc3ccc(Br)cn3c2Cc2ccccc2)cc1 do in these assays?
FUS yeast rescue: inactive; LDHA inh: inactive; Abeta yeast res: inactive; aSyn yeast inh: inactive; TDP43 rescue: inactive

How did O=C(NCCc1csc(-c2cccc(F)c2)n1)c1ccc(Br)o1 do in these assays?
FUS yeast rescue: inactive; mIDH1 inhibitor: inactive; LDHA inh: inactive; Abeta yeast res: inactive; TDP43 rescue: 32µM

What do the screens show for `Cc1cc(C)cc(N=c2c([N+](=O)[O-])nn(-c3ccc(Cl)cc3)n2O)c1`?
FUS yeast rescue: inactive; mIDH1 inhibitor: inactive; LDHA inh: inactive; Abeta yeast res: inactive; aSyn yeast inh: inactive; TDP43 rescue: inconclusive

How did COc1ccccc1NC(=O)c1cccc(S(=O)(=O)N2CCCCCC2)c1 do in these assays?
FUS yeast rescue: inactive; mIDH1 inhibitor: inactive; LDHA inh: inactive; Abeta yeast res: inactive; TDP43 rescue: 35µM

Results for COc1cccc2sc3ccc(C#CC4(O)CCCCC4)cc3c(=O)c12 ?
FUS yeast rescue: inconclusive; mIDH1 inhibitor: inactive; LDHA inh: inactive; Abeta yeast res: inactive; aSyn yeast inh: inactive; TDP43 rescue: 16µM

Results for COc1cc(C(O)c2nc(-c3cccc(C(C)C)c3)cs2)ccc1F (stereo not given) ?
FUS yeast rescue: inactive; LDHA inh: inactive; Abeta yeast res: inactive; aSyn yeast inh: inactive; TDP43 rescue: 22µM

How did O=C(O)CCC(=O)c1ccc(C2CCCCCC2)cc1 do in these assays?
FUS yeast rescue: inactive; LDHA inh: inactive; Abeta yeast res: inactive; aSyn yeast inh: inactive; TDP43 rescue: 18µM

Results for Cc1ccccc1CSc1nnc(-c2ccncc2)o1 ?
FUS yeast rescue: inactive; mIDH1 inhibitor: inactive; LDHA inh: inactive; Abeta yeast res: inactive; aSyn yeast inh: inactive; TDP43 rescue: 14.1µM

How did S=C(NCCc1ccc(Cl)cc1)NC1CCCC1 do in these assays?
FUS yeast rescue: inactive; mIDH1 inhibitor: inactive; LDHA inh: inactive; Abeta yeast res: 10µM; aSyn yeast inh: inactive; TDP43 rescue: inactive

How did O=S(=O)(Nc1ccc(F)cc1Cl)c1ccc(-c2cnc(C3CC3)o2)cc1 do in these assays?
FUS yeast rescue: inactive; mIDH1 inhibitor: inactive; LDHA inh: inactive; Abeta yeast res: inconclusive; aSyn yeast inh: inconclusive; TDP43 rescue: 35µM

How did O=S(=O)(NCCc1csc(-c2cccnc2)n1)c1ccc(F)cc1 do in these assays?
mIDH1 inhibitor: inactive; LDHA inh: inactive; Abeta yeast res: inactive; aSyn yeast inh: inactive; TDP43 rescue: 14µM

What do the screens show for `CCOc1ccc2nc(S(=O)(=O)NC(=O)C3(C)CCN3C(=O)c3cc(C)n(C)n3)sc2c1` (stereo not given)?
FUS yeast rescue: inactive; LDHA inh: -66.6; Abeta yeast res: inactive; aSyn yeast inh: inactive; TDP43 rescue: inactive

How did Cc1cc(N(C)Cc2ccccc2)n2nc(-c3ccc(C(C)(C)C)cc3)nc2n1 do in these assays?
FUS yeast rescue: inconclusive; mIDH1 inhibitor: inactive; LDHA inh: inactive; Abeta yeast res: inactive; TDP43 rescue: 15.8µM

How did O=C(Nc1cc(S(=O)(=O)N2CCOCC2)ccc1O)c1ccc2c(c1)S(=O)(=O)c1ccccc1C2=O do in these assays?
FUS yeast rescue: inactive; mIDH1 inhibitor: inactive; LDHA inh: inactive; Abeta yeast res: inactive; aSyn yeast inh: inactive; TDP43 rescue: inactive

What do the screens show for `COc1ccc(NC(=O)Cn2ccc3cc(Cl)ccc32)c(OC)c1`?
LDHA inh: inactive

What do the screens show for `CCC(C)(C)NC(=O)C(c1ccc(C)cc1)N(Cc1ccco1)C(=O)Cn1nnc2ccccc21` (stereo not given)?
FUS yeast rescue: inactive; mIDH1 inhibitor: inactive; LDHA inh: inactive; Abeta yeast res: inactive; aSyn yeast inh: inactive; TDP43 rescue: inactive

How did Cn1c(=O)c2c(-c3ccccc3)n3c(c2n(C)c1=O)C(c1cccc(Cl)c1)OCC3(C)C (stereo not given) do in these assays?
LDHA inh: inactive

How did CCN1C(=O)N/C(=C/c2cn(CC(=O)Nc3ccc(C)cc3)c3ccccc23)C1=O do in these assays?
LDHA inh: inactive

Results for CCC(=O)Nc1cccc(C(=O)Nc2nnc(C3CC(=O)N(c4ccc(C)c(C)c4)C3)s2)c1 (stereo not given) ?
LDHA inh: inactive

Results for Cc1cc(C)n2nc(NCc3cccc(Br)c3)nc2n1 ?
FUS yeast rescue: inactive; mIDH1 inhibitor: inactive; LDHA inh: inactive; Abeta yeast res: inactive; aSyn yeast inh: inactive; TDP43 rescue: 14µM

What do the screens show for `O=C(CSc1ccccc1)Nc1nccs1`?
FUS yeast rescue: inactive; mIDH1 inhibitor: inactive; LDHA inh: inactive; Abeta yeast res: inactive; aSyn yeast inh: inactive; TDP43 rescue: inactive

What do the screens show for `O=S(=O)(Cc1ccccc1)C(Cl)(Cl)C(F)(F)C(F)(F)C(F)(F)C(F)F`?
LDHA inh: inactive

What do the screens show for `O=C(NNC(=O)c1ccccn1)c1ccc(OC(F)F)cc1`?
FUS yeast rescue: inactive; mIDH1 inhibitor: inactive; LDHA inh: inactive; Abeta yeast res: inactive; aSyn yeast inh: inconclusive; TDP43 rescue: 32µM

Results for Cc1ccc(CNC(=O)Cc2ccsc2)cc1 ?
LDHA inh: inactive

What do the screens show for `O=C(N/N=C\C=C\c1ccco1)c1cc(-c2ccc3ccccc3c2)n[nH]1`?
FUS yeast rescue: inconclusive; mIDH1 inhibitor: inactive; LDHA inh: inactive; Abeta yeast res: inactive; aSyn yeast inh: 18µM; TDP43 rescue: inactive

What do the screens show for `Cc1sc(-c2cc3c([nH]c2=O)CC(c2ccco2)CC3=O)nc1-c1ccc(Cl)cc1` (stereo not given)?
LDHA inh: inactive

How did Cc1cccc(NC(=S)NCc2ccc3c(c2)OCO3)c1 do in these assays?
FUS yeast rescue: inactive; mIDH1 inhibitor: inactive; LDHA inh: inactive; Abeta yeast res: inactive; aSyn yeast inh: inactive; TDP43 rescue: 17.8µM
